# A selection: hits, their analogues and other compounds. The true share with any hit is near 2.4%.
# Rango release inh: qHTS Assay for Inhibitors of RanGTP induced Rango (Ran-regulated importin-beta cargo) - Importin beta complex dissociation; Biochemical FRET Rango-importin beta, RanGTP-induced dissociation; AID 540253, 2011; Snurportin-1 (Homo sapiens) + GTP-binding nuclear protein Ran (Homo sapiens) + Importin …; Potency, µM (highest dose often 46.1 µM); 0.071% of 340,000 active; calls by dose curve; also: nearly all actives have a fitted effect of over 45% in size
#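 Compounds sat 5 min at room temperature with 0.1 uM Rango biosensor plus 0.25 uM importin beta, then FRET pre-read. RanGTP-RCC1 (0.6 uM Ran, 2mM GTP, 0.2 uM RCC1) added for 45 min, and the CFP/YFP post-read measured blocked complex dissociation.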
# Rango-impB inh: qHTS Assay for Inhibitors of Rango (Ran-regulated importin-beta cargo) - Importin beta complex formation | Rango CFP/YFP FRET sensor + importin beta, 45 min | Potency, µM (highest dose often 92.2 µM) | 0.031% of 340,000 active; calls by dose curve; also: nearly all actives have a fitted effect of over 15% in size
#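 FRET biosensor (snurportin 1 IBB flanked by EYFP and cerulean), 50 nM, with compound 5 min, then 0.125 microM importin beta in PBS, 1 mM DTT, 0.02% Tween-20, 0.1% BSA. CFP/YFP ratio read after 45 min at room temperature; pre-read flags interference.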
# TSG101-PTAP inh: qHTS Assay for Iinhibitors of HIV-1 Budding by Blocking the Interaction of PTAP/TSG101; Potency, µM (doses to about 115 µM), hits mostly inhibitors; Tumor susceptibility gene 101 protein (Homo sapiens), Q99816; Fluorescence polarization, FITC-PTAP peptide / Tsg101 binding; 340,000 tested, under 10 active; active = well fitted inhibition curve with a large enough effect in the main read-out, with a control signal flat, not every such curve was filed as active; inconclusive = small, poorly fitted or top-dose-only effect, or effect the other way, or a change in a side signal; inactive = no such curve, though single readings can be large or run the other way
#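 Compounds were pin-transferred onto Tsg101 binding domain (10 uM final) in HEPES pH 7.5 buffer, then FITC-PTAP peptide was added at 50 nM final. After 20 min at RT, polarization reported peptide displacement across a qHTS concentration series.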
# 12-LOX inh: Primary qHTS assay for inhibitors of human arachidonate 12S-lipoxygenase (ALOX12): Round 2. Potency, µM (doses to about 108 µM), most hits filed as inhibitors. purified 12hLO, xylenol orange hydroperoxide absorbance. 1.1% of 580,000 active. Polyunsaturated fatty acid lipoxygenase ALOX12 (Homo sapiens), P18054. AID 1671190, 2021
# Target sequence (P18054 whole entry, looked up): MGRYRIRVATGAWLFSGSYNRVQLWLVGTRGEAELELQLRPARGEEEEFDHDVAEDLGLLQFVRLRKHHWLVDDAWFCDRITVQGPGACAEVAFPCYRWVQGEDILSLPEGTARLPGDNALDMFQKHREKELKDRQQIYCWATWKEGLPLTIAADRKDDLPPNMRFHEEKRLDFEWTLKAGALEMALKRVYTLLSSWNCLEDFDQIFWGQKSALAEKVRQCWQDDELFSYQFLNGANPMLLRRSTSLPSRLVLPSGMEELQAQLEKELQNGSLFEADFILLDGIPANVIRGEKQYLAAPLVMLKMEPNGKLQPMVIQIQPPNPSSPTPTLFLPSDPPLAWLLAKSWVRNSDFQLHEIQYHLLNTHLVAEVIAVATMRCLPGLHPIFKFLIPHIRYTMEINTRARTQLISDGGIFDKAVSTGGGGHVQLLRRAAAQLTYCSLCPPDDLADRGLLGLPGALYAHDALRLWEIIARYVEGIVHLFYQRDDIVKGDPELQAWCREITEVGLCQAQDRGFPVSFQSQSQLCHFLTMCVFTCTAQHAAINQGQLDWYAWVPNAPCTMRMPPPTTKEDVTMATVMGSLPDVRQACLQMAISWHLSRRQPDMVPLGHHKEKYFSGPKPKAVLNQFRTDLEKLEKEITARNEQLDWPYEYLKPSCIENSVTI
#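 Hydroperoxide product was detected by ferrous iron/xylenol orange as the 573 to 405 nm absorbance ratio. Arachidonic acid at 40 uM (final) was turned over for 30 min at room temperature by 150 nM human 12hLO, pH 7.0 Hepes buffer, after 15 min compound preincubation.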
# TDP1 block: qHTS Assay for Inhibitors of Tyrosyl-DNA Phosphodiesterase (TDP1); Tyrosyl-DNA phosphodiesterase 1 (Homo sapiens), Q9NUW8; recombinant TDP1, AlphaScreen DNA substrate cleavage; Potency, µM (highest dose often 130 µM), most hits filed as inhibitors; 0.28% of 350,000 active; also: nearly all actives have a fitted effect of over 40% in size
#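 Steps: enzyme plus compound, 15 min RT; add biotin/phosphotyrosine-FITC oligonucleotide (15 nM final), react 5 min; add donor/acceptor beads (10 ug/ml final), 10 min; read AlphaScreen. Tdp1 at 1 nM final.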
# ClpP mod: qHTS Assay for Activators of ClpP; ATP-dependent Clp protease proteolytic subunit (Bacillus subtilis (strain 168)), P80244; purified B. subtilis ClpP, FRET peptide cleavage, 20 min; Potency, µM (titrated, usually from 57.5 µM); 1.9% of 340,000 active; AID 651965, 2013; active = well fitted falling curve with a large enough effect; inconclusive = small, poorly fitted or top-dose-only effect; inactive = no such curve, though single readings can be large or run the other way; also: the source files actives as falling curves though it sought activators and does not explain the sign; nearly all actives have a fitted effect of over 65% in size
#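 Purified B. subtilis ClpP, 10 microg/mL final in Tris/HCl pH8 with KCl, BSA, glycerol and Tween-20, cleaved an Abz/nitrotyrosine-quenched decapeptide. Fluorescence (ex 320, em 430) was read at 0 and 20 min at room temperature. Delta was normalized to 5.8 microM ADEP and DMSO/no-enzyme controls.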
# A number is an active result; . = inactive; ? = inconclusive; / = no result shown; ! = not confirmed by another sample; [ ] = another dose, or the depositor's remark. Unless noted, calls follow the shape of the dose curve; as a rule, active = well fitted curve in the direction sought with a large enough effect; inconclusive = small, poorly fitted or top-dose-only effect, or another doubt; inactive = no such curve, though single readings can be large; an effect the other way counts as inactive or inconclusive.
SMILES,Rango release inh,Rango-impB inh,TSG101-PTAP inh,12-LOX inh,TDP1 block,ClpP mod
O=C(C1CCCC1)N1CC2(CCCCN2Cc2cccnc2)Cc2ccccc21 (configuration not stated),/,/,/,.[6.33 µM],/,/
O=C(Nc1cccc2cccnc12)c1ccc(N2CCCC2)c([N+](=O)[O-])c1,/,/,/,.,/,/
COCCn1nnnc1C(c1ccc(OC)cc1OC)N1CCN(c2ccccc2F)CC1 (configuration not stated),.,.,.,40µM,.,.
O=C1CCC2(CC1)NC(=O)N(c1ccccc1)N2,.,.,.,?,.,/
c1ccn2cc(-c3ccc4c(c3)OCO4)cc2c1,?,?,.,?,.,/
N#Cc1cccnc1N1CCN(c2nccc(CCC(F)(F)F)n2)CC1,/,/,/,.,/,/
CCNS(=O)(=O)c1ccc2c3c(cccc13)C(=O)N2,?,?,.,.,.,31.6µM
Cc1cc(C)c2oc(-c3cccc(NC(=O)c4ccco4)c3)nc2c1,/,/,/,.,.[12.3 µM],.
Cc1ccc(N(CC(=O)Nc2ccc(-c3nc4ccc(C)cc4s3)cc2)S(C)(=O)=O)cc1,.,.,.,.,.,11µM
CCCCCCCCOc1ccc(C(=O)O)cc1,.,.,.,.,.,.
Cc1cc2oc(=O)cc(CN3CCCC3)c2cc1Cl,/,/,/,6.3µM,/,.
S=c1nc[nH]c2nc[nH]c12,.,?,.,?,32µM,.
CCn1nc(NC(C)=O)c2cc3ccc(C)cc3nc21,9.2µM,?,.,.,/,/
CC(C)C[C@@H](CN1CCCC1CN1C(=S)NC[C@@H]1Cc1ccccc1)N1C[C@H](Cc2ccccc2)N(CC2CCCCCC2)C1=S (some centres not stated),/,/,/,35µM,/,.
CS(=O)(=O)C1=NN2C(=N)/C(=C\c3ccc(OC(=O)c4ccco4)cc3)C(=O)N=C2S1,?,.,.,.,50µM,.
COc1ccc(C(NC(=O)C2CCCCC2)c2c(O)ccc3ccccc23)cc1 (configuration not stated),.,.,.,.,.,25.1µM
COC(=O)c1cc(=O)nc2sc(-c3ccccc3)nn12,.,.,.,.,.,28µM
Cc1nc2ccc(NC(=O)Cc3cccc(C(F)(F)F)c3)cc2s1,/,/,/,40µM,/,/
COc1ccccc1-c1ccnc2c1c(=O)[nH]c(=O)n2CC1CCCO1 (configuration not stated),/,/,/,.,/,/
O=C(NC1CCCCC1)C1=Cc2cc(Cl)ccc2OC=C1,/,/,/,.,/,/
O=C(O)c1ccccc1NS(=O)(=O)c1cccc(-n2sc3ccccc3c2=O)c1,.,.,.,0.22µM,?,/
COC[C@@H]1CN(Cc2cnn(C)c2)C[C@H]1C(=O)N(C)C,/,/,/,.,/,/
O=C(CSc1ccccc1)Nc1ccc(-c2nc3ccccc3[nH]2)cc1,.,.,.,.,.,.
CCc1ccc(-c2nc(C(=O)N3CCN(c4ccc(C(C)=O)cc4)CC3)cs2)cc1,/,/,/,.,/,/
C=CCn1c(COc2cccc3ccc(C)nc23)nnc1SCC(=O)OC,.,.,.,.,.,28.2µM
SMILES,Rango release inh,Rango-impB inh,TSG101-PTAP inh,12-LOX inh,TDP1 block,ClpP mod
N#Cc1ccccc1CN1CCNc2nc(CNc3ccc(F)cc3)n(Cc3ccccc3)c2C1=O,/,/,/,.,/,/
O=C(/C=C/c1ccc(-c2ccc(Cl)cc2Cl)o1)c1ccc(Br)cc1,/,/,/,8.9µM,/,/
Cn1c(O)c(N=Nc2ccccc2)c2ccccc21,.,.,.,.,/,/
CC/C=C\C/C=C\C/C=C\CCCCCCCCCCCC(=O)O,/,/,/,.[12.5 µM],.,/
COc1ccc(S(=O)(=O)N2CCOCC2)cc1NC(=O)c1cc2c(C)nn(CC(C)C)c2s1,/,/,/,.,/,/
COc1cncc(CN2C[C@H]3[C@H](C2)[S+](=O)([O-])C(C)(C)C(=O)N3CC(C)C)c1,/,/,/,.,/,/
COc1cc(/C=C/C2=Nc3ccccc3SC(C)(C)C2)ccc1O,/,/,/,16µM,/,/
COc1cccc(NC(=O)CCC[C@H]2NC[C@@H]3C[C@H]2CN(Cc2ccccc2)C3)c1,/,/,/,.,/,/
COc1ccc2[nH]c3c(c2c1)CCN(C)C31CCN(C(=O)CC(C)C)CC1,/,/,/,.,/,/
CCOC(=O)c1sc2nc3c(SCC(=O)O)cc(C(=O)c4cc(F)ccc4O)cn3c(=O)c2c1C,?,?,.,?,35µM,.
O=C1CCCC2=C1C1(CCS(=O)(=O)C1)N=C(Nc1nc3ccccc3o1)N2 (configuration not stated),/,/,/,/,.,/
N#CC1=C(N)OC2=C(C(=O)CC(c3ccccc3Cl)C2)C1c1ccc(Cl)cc1 (configuration not stated),/,/,/,16µM,/,/
CC(=O)C1=C(c2ccccc2)NC(=S)NC1c1cc(Cl)c(OC(C)C)c(Cl)c1 (configuration not stated),.,.,.,28.2µM,.,.
CCOc1ccccc1NC(=O)Cn1cccc1-c1nc(-c2ccc(OC)c(F)c2)no1,/,/,/,.,/,/
Cc1ccc(-n2c(=O)c3sccc3n(Cc3cc(=O)n4ccccc4n3)c2=O)cc1,.,.,.,.,.,32µM!
COc1ccc2c(c1)C(C)=CC(C)(C)N2C(=O)Nc1cccc(Cl)c1,/,/,/,40µM,/,/
COc1ccc(S(=O)(=O)N(CC(=O)NC(C)C)Cc2ccccc2)cc1,.,.,.,.,.,.
CCC(=O)Nc1c(S(=O)(=O)c2ccc(C)cc2)c2nc3ccccc3nc2n1C(C)c1ccccc1 (configuration not stated),?,?,.,.,.,20µM
Cc1ccc(NC(=O)CCN2CCN(CCO)CC2)cc1Br,.,.,.,?,/,.
Cc1ccc(OCC(=O)N/N=C/C=C/c2ccco2)c(Br)c1,.,?,.,39.8µM,.,.
CCCN(CC1CCOC1)C(=O)Cc1c(F)cccc1Cl (configuration not stated),/,/,/,.,/,/
Cc1noc(C)c1CC(=O)N1CCCC(COc2ccccc2C(=O)NC(C)C)C1 (configuration not stated),/,/,/,.,/,/
O=C1C=CC(=O)C(CNc2ccc(C(=O)OCc3ccccc3)cc2)=C1,.,.,.,16µM,/,.
CCOc1ccccc1Nc1nnc(SCc2nnc(-c3cc(OC)c(OC)c(OC)c3)o2)s1,.,.,.,.,.,32µM
O=C(/C=C/c1ccccc1Br)c1ccc(O)c(CCCl)c1,/,/,/,13µM,/,/
